Only some compounds are listed: those with a hit (about 22% of all), similar ones and a draw of the others.
Shiga inhibitor: A qHTS for Small Molecule Inhibitors of Shiga Toxin. inhibition, % at 38.7 µM. Vero cells, Shiga toxin protein synthesis inhibition reporter. hit rate 9.2% among 290,000; in the data active means inhibition mostly above about 28%, no sharp cut-off; inactive means mostly below about 43%
Pf growth 96h: Primary qHTS for delayed death inhibitors of the malarial parasite plastid, 96 hour incubation; Potency, µM (series often up to 28.7 µM), hits mostly inhibitors; P. falciparum luciferase reporter growth, 96 h; hit rate 6.9% among 320,000
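96 h incubation, 37 C, 5% CO2, of luciferase-reporter P. falciparum-infected RBCs (2% hematocrit, 0.05% parasitemia final) with test compounds; endpoint luminescence.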
Pf growth 48h: Primary qHTS for delayed death inhibitors of the malarial parasite plastid, 48 hour incubation; hit rate 5.9% among 310,000; P. falciparum luciferase growth in erythrocytes, 48 h; Potency, µM (doses to about 28.7 µM), actives largely listed as inhibitors
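Firefly luciferase activity from engineered P. falciparum reports growth; inhibitors lower the luminescent signal. Cultures contained 2% hematocrit erythrocytes at 0.1% final parasitemia.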
Cycloheximide cs: Cycloheximide Counterscreen for Small Molecule Inhibitors of Shiga Toxin; hit rate 12% among 300,000; cell reporter, cycloheximide protein synthesis inhibition counterscreen; AID 2314, 2010; max response, %; in the data active means max response mostly above about 13%, no sharp cut-off; inactive means mostly below about 14%; further: read at 38.3 µM for the half of the compounds with a filed dose
LmPK inhibitor: qHTS Assay for Inhibitors of Leishmania Mexicana Pyruvate Kinase (LmPK) | purified LmPK, Kinase-Glo ATP luminescence, 1 h | Potency, µM (doses to about 57.5 µM), hits mostly inhibitors | hit rate 0.37% among 290,000 | AID 1721, 2009
Target sequence (Q27686 whole entry, looked up): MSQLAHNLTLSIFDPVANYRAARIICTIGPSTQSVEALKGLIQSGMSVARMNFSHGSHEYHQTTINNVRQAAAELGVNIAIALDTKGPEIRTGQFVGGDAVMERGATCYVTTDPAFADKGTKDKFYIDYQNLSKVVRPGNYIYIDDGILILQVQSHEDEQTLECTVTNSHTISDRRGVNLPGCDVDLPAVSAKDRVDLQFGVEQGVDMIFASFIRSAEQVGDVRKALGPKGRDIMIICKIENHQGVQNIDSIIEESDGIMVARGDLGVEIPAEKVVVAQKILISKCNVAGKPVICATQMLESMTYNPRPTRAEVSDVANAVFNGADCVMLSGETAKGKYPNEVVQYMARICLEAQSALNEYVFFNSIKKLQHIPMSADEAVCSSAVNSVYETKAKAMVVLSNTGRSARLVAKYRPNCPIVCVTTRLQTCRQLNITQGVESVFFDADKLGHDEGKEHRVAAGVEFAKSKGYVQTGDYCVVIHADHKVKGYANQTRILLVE
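0.1 nM LmPK, 0.5 mM PEP, 0.1 mM ADP; 50 mM imidazole pH 7.2, 7 mM MgCl2, 50 mM KCl; 1 h RT. Kinase-Glo luminescence readout, normalized to no-enzyme (full inhibition) and uninhibited wells.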
Large screens that a line does not name were inactive. Unless noted, the call rests on the fitted dose curve; in most records, active means well fitted inhibition curve with a large enough effect; inconclusive means small, poorly fitted or top-dose-only effect, or another doubt; inactive means no such curve, though single readings can be large or run the other way.

CCOc1cc(CNCc2cccnc2)cc(Br)c1OCC(N)=O	Pf growth 96h inconclusive
CC(C)Cn1nc(NC(=O)C(C)(C)C)c2cc3ccccc3nc21	Pf growth 96h inconclusive, Pf growth 48h 9.3µM
COc1ccc(-c2c(C)oc3c(CN4CCN(C)CC4)c(O)ccc3c2=O)cc1	Pf growth 96h inconclusive
CCO[C@@H]1OC(C(=O)N2CCCCCCC2)=C[C@H](c2cn(C(C)=O)c3ccccc23)[C@H]1CCCO	Pf growth 96h 10.4µM, Pf growth 48h inconclusive
COc1cc(NC(=O)CN2C(=O)C(=O)N(C3CCCC3)C2=O)cc(OC)c1	none (no result: Shiga inhibitor, Cycloheximide cs, LmPK inhibitor)
CCSc1ncc(/C=N/Nc2ccccc2)n1C	Shiga inhibitor 55, Pf growth 96h 2.6µM, Pf growth 48h 5.2µM, Cycloheximide cs 29
Cc1ccc(C(=O)/C=C/c2ccc(Br)cc2)o1	Pf growth 48h inconclusive
CC(C)C(NC(=O)c1ccccc1F)C(=O)NCc1ccccc1 (configuration not stated)	none
COc1ccc(C(=O)Cn2c(NCCO)nc3ccccc32)cc1	Pf growth 96h inconclusive
Cc1c(Cl)cccc1-n1c(SCC(=O)NCc2ccccc2Cl)nnc1-c1ccncc1	Pf growth 96h 8.3µM, Pf growth 48h 8.3µM
COc1ccccc1C(=O)Nc1ccc(-c2nnn(CC(=O)N3CCN(C(=O)c4ccco4)CC3)n2)cc1	Cycloheximide cs 28
COc1ccc(NC(=O)C(C)Sc2ccccc2)cc1 (configuration not stated)	Shiga inhibitor 88.4, Cycloheximide cs 54.9 (no result: Pf growth 48h)
CS(=O)(=O)N(CC(=O)N1CCCCCC1)c1cccc(Br)c1	Pf growth 96h 11.7µM
CCc1cc(C(=O)NC2CCCN(Cc3ccccc3F)C2)n(C)n1 (configuration not stated)	Pf growth 96h inconclusive
COc1ccc(N2CCC(CNC(=S)Nc3cccc(C)c3)C2)cc1 (configuration not stated)	Pf growth 48h 13.1µM
S=c1[nH]nc(Nc2ccc(Cl)cc2)s1	none
CC(=O)/C(N=Nc1nc2c([nH]1)c(=O)n(C)c(=O)n2C)=C(\C)O	none
Cc1ccc(OCc2nc(-c3cccs3)no2)c([N+](=O)[O-])c1	Shiga inhibitor 100, Pf growth 96h inconclusive, Cycloheximide cs 45
CCc1noc(C)c1C(=O)Nc1nc2c(C)cccc2s1	none (no result: Shiga inhibitor, Cycloheximide cs, LmPK inhibitor)
Cc1ccc(NC(=O)c2cnccn2)nc1	none
S=c1[nH]nc(-c2cc(-c3ccco3)[nH]n2)n1-c1ccccc1	LmPK inhibitor 12.6µM
COc1ccc(S(=O)(=O)N2CCN=C2SCc2cccc(C)c2)cc1	Pf growth 96h inconclusive, Pf growth 48h inconclusive
CCCCOc1ccc(C(=O)Nc2ccc(CN3CCOCC3)cc2)cc1	Pf growth 96h inconclusive, Pf growth 48h inconclusive
O=C(NCCN1C(=O)C2C3C=CC(C3)C2C1=O)Nc1ccc(Br)cc1 (configuration not stated)	Shiga inhibitor 65, Cycloheximide cs 83 (no result: Pf growth 48h)
COCC(=O)N1CCCC(C(=O)c2ccc(-c3ccccc3)c(F)c2)C1 (configuration not stated)	Pf growth 96h inconclusive, Cycloheximide cs 28.3
OC(CNc1ncnc2sccc12)c1ccccc1 (configuration not stated)	Shiga inhibitor 84.0, Cycloheximide cs 25.4
CN1CCN(c2nc3c(c(=O)n(C)c(=O)n3C)n2Cc2ccccc2F)CC1	none
COC(=O)CN1C(=S)N(Cc2ccccc2)C(=O)C1CC(=O)Nc1ccc(OC)cc1 (configuration not stated)	Pf growth 48h 4.1µM
CSc1c(-c2ccccn2)c(N)nn1C(=O)C1CCC1	none
COCc1ccc(C(=O)NC2CCCc3c2cnn3-c2ccc(C)c(C)c2)o1 (configuration not stated)	Pf growth 96h inconclusive, Cycloheximide cs 25.8
Cc1c(O)c(S(=O)c2ccccc2)c(=O)n(-c2ccccc2)c1-c1ccccc1 (configuration not stated)	none
Cc1cc(C)cc(-n2nnc(C(=O)NCc3ccccc3)c2N)c1	Pf growth 96h inconclusive, Pf growth 48h 13µM
Cc1cccc2c1c(N=NC(N)=S)c(O)n2C1OC(CO)C(O)C(O)C1O (configuration not stated)	Pf growth 96h inconclusive

From PubChem BioAssay
